Among the data in PubChem BioAssay are composite z-score and z-score values, retold here.

Experiment [1] relates to PRMT1 (protein arginine N-methyltransferase 1). Nature of the experiment: small molecules binding arginine methyltransferase PRMT1 – biochemical, small-molecule microarray, 635 nm fluorescence, primary screen (AID 1088).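 Further: binding of Prmt1 protein to compounds spotted on small-molecule microarray slides.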 Conditions: higher = more signal.
Experiment [2] in a line: growth effects on S. cerevisiae YJM789 – YJM789 clinical isolate, OD600, 24 h, basal, primary screen (AID 1089).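 Further: growth of clinical yeast isolate S. cerevisiae YJM 789 seeded 1000 cells per well; test concentration not given here.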 As to conditions: higher = more signal, called active from +8 up or from −8 down.
A short description of experiment [3]: S. pombe growth modifiers, basal conditions – strain 972, OD600, 24 h, no modulator, primary screen (AID 1090).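 Further: basal condition with compound alone and no growth modifier present; test concentration not given here.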 Conditions: S. pombe 972 growth, higher = more signal, called active from +8 up or from −8 down.
A short description of experiment [4]: budding yeast growth modifiers under rapamycin – strain BY4716, OD600, 96 h, primary screen (AID 1091). Further: test concentration not given here. As to conditions: S. cerevisiae BY4716 + rapamycin, higher = more signal, called active from +8 up or from −8 down.
Experiment [5] has as its target Torsin-1A-interacting protein 2 (Homo sapiens) (UniProt Q8NFQ8). Nature of the experiment: small molecules binding lysate-expressed LULL1 – cell lysate, human LULL1 lysate, 635/667 nm fluorescence, primary screen (AID 1092).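 Further: probe is lysate of COS7 cells overexpressing human LULL1; score merges per-feature 667 nm fluorescence with signal-to-noise.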 As to conditions: small-molecule microarray, hLULL1 lysate binding, 635 nm fluorescence; higher = more signal.
Experiment [6] in a line: optical density change of DRC41 E. coli – strain DRC41, OD650, 24 h, E. coli filamentation project, primary screen (AID 1093).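 Further: MC1000 strain lacking acrAB efflux and sulA so SOS filamentation is blocked; test concentration not given here.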 As to conditions: E. coli DRC41 growth, higher = more signal, called active from +8 up or from −8 down.
The nature of experiment [7]: probe aLefty2 binding to arrayed compounds – biochemical, biotinylated probe, 635/667 nm fluorescence, primary screen (AID 1094).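 Further: score merges spot fluorescence near 667 nm with spot signal-to-noise ratio.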 Conditions: small-molecule microarray, higher = more signal.
For experiment [8], the system named is Noggin (protein binding on small-molecule microarray). Nature of the experiment: small molecules binding Noggin protein – biochemical, 635/667 nm fluorescence, primary screen (AID 1095).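 Further: score merges 667 nm feature fluorescence with signal to noise over triplicate slides.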 As to conditions: 635 nm fluorescence, higher = more signal.
Experiment [9] concerns the target Neurogenic locus notch homolog protein 3 (Homo sapiens) (UniProt Q9UM47). In words: small molecules binding NOTCH3 protein – biochemical, 635/667 nm fluorescence, primary screen (AID 1096). As to conditions: small-molecule microarray, 635 nm fluorescence, higher = more signal.
The nature of experiment [10]: probe aEGFR binding to arrayed compounds – biochemical, biotinylated probe, 635/667 nm fluorescence, primary screen (AID 1097).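 Further: probe is a biotinylated anti-EGFR antibody binding compounds printed on slides; score combines fluorescence near 667 nm and signal to noise of each spot.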 As to conditions: small-molecule microarray, higher = more signal.
In experiment [11] the test system is Plasmodium falciparum Sir2 (PF13_0152, Sir2A). In words: Plasmodium falciparum Sir2A binding compounds – biochemical, small-molecule microarray, 635 nm fluorescence, primary screen (AID 1098).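 Further: score merges spot fluorescence intensity with its signal-to-noise ratio.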 As to conditions: fluorescence 635 nm, higher = more signal.
The nature of experiment [12]: probe aDKK1 binding to arrayed compounds – biochemical, biotinylated probe, 635/667 nm fluorescence, primary screen (AID 1099).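 Further: score merges 667nm spot fluorescence with signal to noise across triplicate slides; reference of the scale not given here.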 Conditions: small-molecule microarray, higher = more signal.
Experiment [13] is described as follows: probe aCHRDL2 binding to arrayed compounds – biochemical, biotinylated probe, 635/667 nm fluorescence, primary screen (AID 1100). Conditions: small-molecule microarray, higher = more signal.
Experiment [14] in a line: change in splice reporter luminescence, either direction, cell-based, HEK293, spliceosome inhibition project, primary screen (AID 1101).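 Further: HEK293 cells carrying a splicing-competent luciferase reporter gene; test concentration not given here.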 As to conditions: HEK293 splicing luciferase reporter, 24 h, higher = more signal, called active from +8 up or from −8 down.
Experiment [15] deals with Fibroblast growth factor 10 (Homo sapiens) (UniProt O15520). Nature of the experiment: compounds binding fibroblast growth factor 10 – biochemical, small-molecule microarray, 635 nm fluorescence, primary screen (AID 1102). Conditions: FGF10 binding, fluorescence 635 nm, higher = more signal.
Sequence of Fibroblast growth factor 10 (Homo sapiens) (O15520 whole entry, looked up): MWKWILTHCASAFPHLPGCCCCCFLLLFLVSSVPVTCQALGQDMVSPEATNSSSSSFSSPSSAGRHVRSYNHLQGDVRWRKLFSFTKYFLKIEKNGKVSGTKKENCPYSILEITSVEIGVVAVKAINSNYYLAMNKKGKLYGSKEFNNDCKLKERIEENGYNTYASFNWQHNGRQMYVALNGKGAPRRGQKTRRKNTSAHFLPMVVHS
Experiment [16] has as its system glycogen synthase kinase-3 (GSK3A per assay name; protocol says GSK3B). Nature of the experiment: compounds binding glycogen synthase kinase-3 – biochemical, small-molecule microarray, 635 nm fluorescence, GSK3A, primary screen (AID 1103). Further: the record names both GSK3A and GSK3B. As to conditions: fluorescence 635 nm, higher = more signal.
Experiment [17] has as its target Epidermal growth factor receptor (Homo sapiens) (UniProt P00533). Nature of the experiment: compounds binding epidermal growth factor receptor – biochemical, small-molecule microarray, 635 nm fluorescence, primary screen (AID 1104).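 Further: score merges 667 nm emission intensity with spot signal to noise over triplicate slides.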 As to conditions: EGFR binding, higher = more signal.
In experiment [18] the target is Follistatin-related protein 3 (Homo sapiens) (UniProt O95633). In words: compounds binding follistatin-related protein 3 – biochemical, small-molecule microarray, 635 nm fluorescence, primary screen (AID 1105).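 Further: score merges emission near 667 nm and signal to noise per printed spot across three slides.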 As to conditions: FSTL3 binding, higher = more signal.
Sequence of Follistatin-related protein 3 (Homo sapiens) (O95633 whole entry, looked up): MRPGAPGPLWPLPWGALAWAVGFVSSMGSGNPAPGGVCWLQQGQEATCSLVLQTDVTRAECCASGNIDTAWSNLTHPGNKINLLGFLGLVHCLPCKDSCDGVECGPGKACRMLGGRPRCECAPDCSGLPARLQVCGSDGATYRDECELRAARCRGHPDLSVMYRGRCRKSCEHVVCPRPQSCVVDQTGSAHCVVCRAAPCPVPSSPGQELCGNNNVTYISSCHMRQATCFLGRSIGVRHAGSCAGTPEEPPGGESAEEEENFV
The target of experiment [19] is Dickkopf-related protein 1 (Homo sapiens) (UniProt O94907). Nature of the experiment: small molecules binding DKK1 protein – biochemical, small-molecule microarray, 635 nm fluorescence scan, primary screen (AID 1106).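 Further: score merges emission near 667 nm with signal to noise over three replicate slides.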 As to conditions: higher = more signal.
Sequence of Dickkopf-related protein 1 (Homo sapiens) (O94907 whole entry, looked up): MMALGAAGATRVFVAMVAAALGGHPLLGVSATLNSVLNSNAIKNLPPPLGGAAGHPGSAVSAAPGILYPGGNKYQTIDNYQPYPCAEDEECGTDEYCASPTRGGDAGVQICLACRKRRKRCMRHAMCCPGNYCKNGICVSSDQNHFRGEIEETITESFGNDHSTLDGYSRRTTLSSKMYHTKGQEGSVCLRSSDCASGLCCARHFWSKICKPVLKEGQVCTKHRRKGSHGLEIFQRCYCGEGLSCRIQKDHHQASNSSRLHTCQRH
The test system of experiment [20] is Inhibin beta A chain (activin A). In words: small molecules binding activin A – biochemical, small-molecule microarray, 635 nm fluorescence scan, primary screen (AID 1107).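 Further: mouse activin A protein probed at 4.33 µg/mL on printed slides; score merges bound-protein fluorescence near 667 nm with spot signal-to-noise.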 Conditions: INHBA, higher = more signal.

Structures are written as SMILES. Activity calls are given as the source filed them.

Sequence of Neurogenic locus notch homolog protein 3 (Homo sapiens) (Q9UM47 whole entry, looked up): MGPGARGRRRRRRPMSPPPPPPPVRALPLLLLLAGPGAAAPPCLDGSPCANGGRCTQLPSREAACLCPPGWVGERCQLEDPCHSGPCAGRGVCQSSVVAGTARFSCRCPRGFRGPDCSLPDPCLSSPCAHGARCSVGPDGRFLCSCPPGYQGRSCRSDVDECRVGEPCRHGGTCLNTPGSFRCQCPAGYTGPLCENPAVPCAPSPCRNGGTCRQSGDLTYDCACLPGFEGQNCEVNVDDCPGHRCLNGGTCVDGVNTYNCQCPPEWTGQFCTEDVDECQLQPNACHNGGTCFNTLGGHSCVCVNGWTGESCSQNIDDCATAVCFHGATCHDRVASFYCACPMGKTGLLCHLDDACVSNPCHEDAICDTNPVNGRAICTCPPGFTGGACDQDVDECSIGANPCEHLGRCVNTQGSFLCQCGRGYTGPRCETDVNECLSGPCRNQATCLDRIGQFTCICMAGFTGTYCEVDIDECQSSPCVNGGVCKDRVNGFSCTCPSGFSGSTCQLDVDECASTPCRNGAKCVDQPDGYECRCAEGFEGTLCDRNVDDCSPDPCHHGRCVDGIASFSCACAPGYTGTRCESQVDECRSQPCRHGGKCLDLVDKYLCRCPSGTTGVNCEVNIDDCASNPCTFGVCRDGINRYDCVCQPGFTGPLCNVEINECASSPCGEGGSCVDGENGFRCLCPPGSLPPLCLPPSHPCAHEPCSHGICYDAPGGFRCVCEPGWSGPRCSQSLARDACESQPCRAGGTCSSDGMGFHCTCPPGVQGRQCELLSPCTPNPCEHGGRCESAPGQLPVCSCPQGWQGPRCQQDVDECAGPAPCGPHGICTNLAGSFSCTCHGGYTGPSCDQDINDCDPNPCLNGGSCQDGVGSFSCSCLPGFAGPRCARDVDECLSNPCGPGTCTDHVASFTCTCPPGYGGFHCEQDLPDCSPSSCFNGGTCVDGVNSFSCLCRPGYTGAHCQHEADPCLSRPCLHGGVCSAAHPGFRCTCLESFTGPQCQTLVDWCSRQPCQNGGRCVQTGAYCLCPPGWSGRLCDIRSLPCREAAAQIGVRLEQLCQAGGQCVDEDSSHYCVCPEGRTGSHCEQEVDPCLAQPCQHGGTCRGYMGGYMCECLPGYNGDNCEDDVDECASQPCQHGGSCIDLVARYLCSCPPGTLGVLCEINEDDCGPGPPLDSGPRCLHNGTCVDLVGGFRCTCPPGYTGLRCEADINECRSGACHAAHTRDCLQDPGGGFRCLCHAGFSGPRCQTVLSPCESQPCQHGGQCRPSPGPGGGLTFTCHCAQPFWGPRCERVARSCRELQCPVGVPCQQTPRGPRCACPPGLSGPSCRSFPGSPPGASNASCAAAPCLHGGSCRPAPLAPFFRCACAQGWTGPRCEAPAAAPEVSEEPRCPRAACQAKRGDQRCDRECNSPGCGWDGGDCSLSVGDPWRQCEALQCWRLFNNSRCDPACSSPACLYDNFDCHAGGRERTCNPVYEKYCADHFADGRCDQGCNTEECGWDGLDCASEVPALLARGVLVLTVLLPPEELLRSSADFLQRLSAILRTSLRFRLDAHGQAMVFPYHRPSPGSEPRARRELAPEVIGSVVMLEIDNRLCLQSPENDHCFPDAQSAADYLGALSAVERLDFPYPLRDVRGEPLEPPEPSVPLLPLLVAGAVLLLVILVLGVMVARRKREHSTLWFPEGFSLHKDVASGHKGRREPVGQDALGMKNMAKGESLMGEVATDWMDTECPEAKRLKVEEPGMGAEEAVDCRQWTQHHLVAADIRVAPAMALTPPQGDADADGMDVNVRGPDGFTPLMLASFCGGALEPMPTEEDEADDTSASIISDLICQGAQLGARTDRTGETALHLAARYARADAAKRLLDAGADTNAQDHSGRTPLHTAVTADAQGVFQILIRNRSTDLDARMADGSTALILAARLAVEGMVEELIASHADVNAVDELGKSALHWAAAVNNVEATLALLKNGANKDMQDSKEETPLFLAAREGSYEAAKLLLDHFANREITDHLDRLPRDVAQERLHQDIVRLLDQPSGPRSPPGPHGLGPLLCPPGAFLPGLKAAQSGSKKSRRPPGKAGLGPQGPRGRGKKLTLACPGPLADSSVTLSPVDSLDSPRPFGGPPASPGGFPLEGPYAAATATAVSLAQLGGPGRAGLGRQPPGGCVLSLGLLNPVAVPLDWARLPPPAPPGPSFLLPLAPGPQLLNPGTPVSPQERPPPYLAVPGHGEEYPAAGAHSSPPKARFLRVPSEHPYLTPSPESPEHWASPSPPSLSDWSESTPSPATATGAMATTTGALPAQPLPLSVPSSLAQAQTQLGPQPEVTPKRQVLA
Sequence of Epidermal growth factor receptor (Homo sapiens) (P00533 whole entry, looked up): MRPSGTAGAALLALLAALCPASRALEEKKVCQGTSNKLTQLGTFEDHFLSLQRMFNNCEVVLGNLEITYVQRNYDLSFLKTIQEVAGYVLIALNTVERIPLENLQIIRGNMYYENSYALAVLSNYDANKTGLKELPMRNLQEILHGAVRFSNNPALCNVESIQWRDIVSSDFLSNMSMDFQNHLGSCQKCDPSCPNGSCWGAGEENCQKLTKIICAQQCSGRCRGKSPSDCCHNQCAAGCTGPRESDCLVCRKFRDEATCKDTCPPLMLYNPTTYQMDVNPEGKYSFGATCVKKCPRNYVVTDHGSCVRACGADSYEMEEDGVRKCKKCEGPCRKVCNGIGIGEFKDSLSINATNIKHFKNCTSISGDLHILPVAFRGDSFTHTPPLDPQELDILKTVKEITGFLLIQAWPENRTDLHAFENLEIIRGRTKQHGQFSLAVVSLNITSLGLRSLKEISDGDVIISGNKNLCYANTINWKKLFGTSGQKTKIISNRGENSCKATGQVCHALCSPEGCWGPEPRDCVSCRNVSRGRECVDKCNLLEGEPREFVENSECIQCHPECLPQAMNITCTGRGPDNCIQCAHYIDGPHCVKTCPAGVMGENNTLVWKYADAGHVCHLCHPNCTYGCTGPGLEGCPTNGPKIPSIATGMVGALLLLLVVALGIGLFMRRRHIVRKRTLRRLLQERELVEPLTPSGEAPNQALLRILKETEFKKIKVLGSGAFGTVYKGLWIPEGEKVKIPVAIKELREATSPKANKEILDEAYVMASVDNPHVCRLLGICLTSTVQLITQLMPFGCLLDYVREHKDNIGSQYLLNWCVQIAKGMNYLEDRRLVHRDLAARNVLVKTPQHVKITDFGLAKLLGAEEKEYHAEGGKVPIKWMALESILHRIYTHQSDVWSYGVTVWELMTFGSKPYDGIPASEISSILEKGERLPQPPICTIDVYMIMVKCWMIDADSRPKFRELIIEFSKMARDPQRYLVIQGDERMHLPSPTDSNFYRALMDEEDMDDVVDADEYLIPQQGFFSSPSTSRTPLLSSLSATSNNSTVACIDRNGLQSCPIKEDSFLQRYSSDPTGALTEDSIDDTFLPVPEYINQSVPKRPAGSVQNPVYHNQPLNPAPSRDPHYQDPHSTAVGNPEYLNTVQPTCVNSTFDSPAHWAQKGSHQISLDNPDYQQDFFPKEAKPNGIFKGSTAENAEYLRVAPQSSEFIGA
Sequence of Torsin-1A-interacting protein 2 (Homo sapiens) (Q8NFQ8 whole entry, looked up): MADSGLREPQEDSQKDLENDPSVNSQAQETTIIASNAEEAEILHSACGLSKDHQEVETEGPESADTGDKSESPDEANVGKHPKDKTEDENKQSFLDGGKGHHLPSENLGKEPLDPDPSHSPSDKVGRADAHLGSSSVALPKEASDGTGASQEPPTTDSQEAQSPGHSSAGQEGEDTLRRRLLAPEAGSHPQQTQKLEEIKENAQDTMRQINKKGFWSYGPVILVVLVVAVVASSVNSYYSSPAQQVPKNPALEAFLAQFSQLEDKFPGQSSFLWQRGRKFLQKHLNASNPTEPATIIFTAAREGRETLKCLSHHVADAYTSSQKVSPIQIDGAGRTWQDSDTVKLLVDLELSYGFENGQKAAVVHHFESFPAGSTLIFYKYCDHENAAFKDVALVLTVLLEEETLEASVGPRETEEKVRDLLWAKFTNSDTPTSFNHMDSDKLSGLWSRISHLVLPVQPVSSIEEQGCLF

On to `CCCCC(CC)C(O)C1C=CC2C(=O)N(C)C(=O)C2N1Nc1ccccc1` (stereo not given), for which the composite z-score in experiment [1] was 1.36; in [5], 2.87; in experiment [7], -0.121; in [8], 0.123; in [9], 1.03; in experiment [10], -0.154. In addition, the composite z-score in experiment [11] was 0.579; in experiment [12], 0.559; in experiment [13], 0.0302; in experiment [15] it was 0.304; in experiment [16], 0.598; in experiment [17] it was -0.248. For the same compound, the composite z-score in experiment [18] is 0.192; in [19], -0.0617; in [20], 0.864. Besides, the z-score in [2] is 0.307 (inactive); in experiment [3], -0.592 (inactive); in experiment [4] it was 0.695 (inactive); in experiment [6], -0.931 (inactive); in experiment [14], 1.48 (inactive).
For the compound `COc1ccc(CCNC(=O)[C@@]2(Cc3ccccc3I)c3ccccc3C(=O)N(C3CCCCC3)[C@H]2c2ccc(CO)cc2)cc1`, the composite z-score in experiment [1] was 1.36; in experiment [5], 2.3; in experiment [7] it was -0.0176; in experiment [8], -0.275; in experiment [9], 0.566; in experiment [10] it was -0.115. The composite z-score in experiment [11] was 1.41; in [12] it was 0.0563; in experiment [13] it was 0.58; in [15], -0.277; in experiment [16], 0.302; in experiment [17], -0.354. For the same compound, the composite z-score in experiment [18] was 0.123; in [19] it was -0.41; in experiment [20], 0.272. The z-score was -2.01 (inactive) in experiment [2]; -1.81 (inactive) in experiment [3]; -0.742 (inactive) in experiment [4]; -1.41 (inactive) in experiment [6]; -1.17 (inactive) in experiment [14].
For `[N-]=[N+]=NCc1ccccc1[C@@H]1OC(c2ccc(OCCCO)cc2)=N[C@]1(CCS(=O)(=O)c1ccccc1)C(=O)O`, the composite z-score in experiment [1] was 0.627; in experiment [5] it was 3.31; in experiment [7] it was 0.17; in experiment [8], -0.823; in experiment [9], 0.123; in experiment [10], -0.0535. Further, the composite z-score was 0.654 in experiment [11]; 0.79 in experiment [12]; 0.95 in [13]; 0.559 in [15]; -0.0623 in [16]; -0.231 in [17]. The composite z-score in experiment [18] was -0.337; in experiment [19] it was -0.713; in experiment [20], 1. For the same compound, the z-score in experiment [2] is 0.302 (inactive); in experiment [3], 0.76 (inactive); in experiment [4], 0.248 (inactive); in experiment [6], 0.177 (inactive); in [14], -0.551 (inactive).
For the compound `CN(C)C(=O)[C@]1(CCC(=O)OC(C)(C)C)N=C(c2ccc(OCCCO)cc2)O[C@@H]1c1ccccc1CN=[N+]=[N-]`, the composite z-score in [1] was 1.18; in experiment [5], 3.81; in experiment [7] it was 0.0987; in experiment [8] it was 0.717; in [9] it was -0.162; in [10], -0.149. Further, the composite z-score in experiment [11] was 1.45; in [12], -0.594; in [13], 1.08; in experiment [15], 0.518; in [16], 0.7; in [17], 0.195. Also, the composite z-score was 0.47 in [18], -0.396 in experiment [19] and 0.418 in [20]. Moreover, the z-score in [2] was -0.299 (inactive); in experiment [3], -1.65 (inactive); in [4], -0.619 (inactive); in experiment [6], 0.682 (inactive); in [14], -0.561 (inactive).
In the case of `CCCNC(=O)[C@@H]1c2ccccc2C(=O)N(Cc2ccc(OC(F)(F)F)cc2)[C@H]1c1ccc(CO)cc1`, the composite z-score in experiment [1] was 0.428; in experiment [5] it was 2.12; in [7], 0.0286; in experiment [8] it was -0.0211; in experiment [9] it was 0.0529; in experiment [10], -0.0316. Also, the composite z-score in experiment [11] is 1.3; in experiment [12], 0.53; in experiment [13], 0.653; in experiment [15] it was 0.402; in experiment [16] it was 0.284; in experiment [17] it was -0.0259. Besides, the composite z-score in [18] is 0.0777; in experiment [19] it was 0.0637; in [20], 0.0914. Moreover, the z-score in [2] was 0.645 (inactive); in [3], 0.0302 (inactive); in experiment [4] it was -0.174 (inactive); in experiment [6], 0.937 (inactive); in experiment [14] it was 0.0883 (inactive).
